Hits are enriched below; roughly 12% of the tested compounds scored in any of these assays.
Sfp inh: inhibitors of Bacillus subtilis Sfp phosphopantetheinyl transferase; Biochemical Sfp PPTase activity, qHTS; Q9F4F7; Potency, µM, inactives show largest response in the series, negative = inhibition, hits mostly inhibitors; 3.5% of 310,000 active; AID 1490;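 also: the enzyme is Sfp with the accession as filed and its product quenches rhodamine fluorescence; 0% = enzyme reaction without inhibitor and -100% = no enzyme wells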
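With Hepes-Na pH 7.6 buffer containing 10 mM MgCl2, Sfp (15 nM) modified BHQ-2-YbbR (12.5 uM) using rhodamine-CoA (5 uM). Two reads 30 minutes apart at 525/598 nm yielded each well's rate.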
RORgamma inh: ROR gamma (mouse) transcription inhibition; Potency, µM (doses to about 53.6 µM), for the others: top-dose activity change, negative = inhibition, hits mostly inhibitors; P51450; AID 2551; Drosophila S2 Gal4-RORgamma UAS-luciferase reporter, 20 h; 5.4% of 310,000 active; also: nearly all actives have a fitted effect of over 60% in size
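Stably transfected Drosophila Schneider cells are the test system, with ROR gamma fused to Gal4 and luciferase under UAS control; luminescence is read after 20 hr of 700 uM copper sulfate induction at ambient temperature.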
PLK1 PBD inh: blocks phosphopeptide binding to human PLK1 polo-box domain; 2.8% of 360,000 active; AID 720504; Plk1 PBD binding of FITC phosphopeptide, fluorescence polarization; P53350; Potency, µM, inactives show max response, negative = inhibition, hits mostly inhibitors; also: series mostly up to about 57 µM; nearly all actives have a fitted effect of over 65% in size
ALDH1A1 block: inhibitors of human aldehyde dehydrogenase 1A1. Purified ALDH1A1, NADH fluorescence, propionaldehyde substrate. Potency, µM (top dose mostly 75.3 µM), for inactives: at the highest dose activity, negative = inhibition, most hits filed as inhibitors. 7.3% of 220,000 active; active = well fitted inhibition curve with a large enough effect, not every such curve was filed as active; inconclusive = small, poorly fitted or top-dose-only effect, or another doubt; inactive = no such curve, though single readings can be large or run the other way;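 also: plate controls were no enzyme wells and a reference inhibitor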
Target sequence (P00352 whole entry, looked up): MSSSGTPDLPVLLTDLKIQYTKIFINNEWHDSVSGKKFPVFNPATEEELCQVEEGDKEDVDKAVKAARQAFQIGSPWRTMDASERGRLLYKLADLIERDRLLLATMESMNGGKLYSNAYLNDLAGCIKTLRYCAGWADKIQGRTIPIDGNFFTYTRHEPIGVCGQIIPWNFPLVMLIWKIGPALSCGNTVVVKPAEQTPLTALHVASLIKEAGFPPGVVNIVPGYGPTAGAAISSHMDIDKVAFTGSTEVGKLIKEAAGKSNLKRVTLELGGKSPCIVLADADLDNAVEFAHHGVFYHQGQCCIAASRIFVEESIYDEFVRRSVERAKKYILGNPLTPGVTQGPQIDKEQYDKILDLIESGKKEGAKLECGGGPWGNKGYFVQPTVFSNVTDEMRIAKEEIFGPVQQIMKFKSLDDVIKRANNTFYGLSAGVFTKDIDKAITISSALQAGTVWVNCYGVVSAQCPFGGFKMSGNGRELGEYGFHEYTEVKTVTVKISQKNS
VP16 counter: counter-screen for ROR gamma inhibitors: Gal4-VP16 reporter | Drosophila S2 Gal4-VP16 UAS-luciferase, luminescence, 20 h | Potency, µM (titrated, usually from 53.6 µM), inactives show at the highest dose activity, negative = inhibition, most hits filed as inhibitors | 3.5% of 310,000 active | AID 2546;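 also: Gal4-VP16 expression switched on by copper sulfate through the metallothionein promoter; nearly all actives have a fitted effect of over 50% in size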
Numbers without * were called inactive; ? = inconclusive; . = no result given; ! = repeats disagree; [ ] = another dose, or the depositor's remark. Unless noted, calls follow the shape of the dose curve; as a rule, active = well fitted curve in the direction sought with a large enough effect; inconclusive = small, poorly fitted or top-dose-only effect, or another doubt; inactive = no such curve, though single readings can be large; an effect the other way counts as inactive or inconclusive. Unless noted, % is scaled to controls: 0 for no effect and ±100 for the full control effect; potency is read from the fitted curve at half-maximal effect.

SMILES	Sfp inh	RORgamma inh	PLK1 PBD inh	ALDH1A1 block	VP16 counter
N#CC(c1ccccc1)c1ccc2c(C(F)(F)F)cc(C(F)(F)F)nc2n1 (stereo not drawn)	8%	11µM*	-6%	22µM*	?
NC(=O)N/N=C/c1coc2ccc3ccccc3c2c1=O	0%	-3%	-13%	-10%	-3%
O=C(CNC(=S)NC(=O)c1cccs1)c1ccccc1	-26%	8.9µM*	2%	7.9µM*	?
CC(C)(C)OC(=O)NCC1CCN(S(=O)(=O)Cc2ccccc2)CC1	13%	-6%	-1%	.	-8%
COc1ccc(OC)c(NC(=O)CS(=O)(=O)Cc2ccccc2)c1	5%	.	-1%	.	.
CCC/C(=N\NC(=O)C1CC1)c1ccccc1	.	.	-1%	.	.
COc1ccc(/C=N\NC(=O)c2ccc([N+](=O)[O-])cc2)cc1COc1c(F)c(F)cc(F)c1F	-21%	3.5µM*	-8%	.	4.5µM*
C=CCOc1cccc(C(=O)/C=C2/C(=O)Nc3ccccc32)c1	56µM*	13µM*	?	.	?
COC1=C(Nc2ccccc2)C(=O)c2ccccc2C1=O	-13%	8%	-3%	2.2µM*	-2%
O=C(CSc1ccc(-c2ccco2)nn1)Nc1ccc(F)cc1F	50µM*	36%	-30%	.	8%
COc1cccc(CNC(=O)[C@@H]2CCCN2C(=O)[C@H]2CCCCN2C(=O)c2ccc(Cl)cc2)c1	.	.	-14%	.	.
Cc1cccc(NC(=O)CSc2nncn2N)c1C	.	.	-3%	.	.
CC(=Nc1ccccc1)C1=C(O)COC1=O	2%	3%	2%	5.6µM*	10%
Cc1nn(-c2ccccc2)c(Cl)c1/C=N/Nc1nc2ccccc2n1C	-2%	1.1µM*	4%	12%	3.5µM*
CSc1nc(=NC(C)=O)ss1	4.5µM*	3.2µM*	7.9µM*	1.8µM*	-19%
COc1cc(NC(C)=O)c2ncccc2c1[N+](=O)[O-]	-22%	4µM*	3%	-3%	?
C=C(C)c1cccc(C(C)(C)NC(=O)NNC(=O)c2ccccc2O)c1	8%	-1%	-6%	.	1%
O=C(O)CNC(=O)c1nc(-c2ccccc2)n(-c2ccccc2)n1	6%	1%	-15%	?	6%
CC(=Nc1cc(C(=O)c2ccccc2)ccc1N)C1=C(O)CC(C)(C)CC1=O	-10%	21%	30µM*	7.9µM*	-14%
CSc1ccc(-c2nc(CSCC(=O)NC3CC3)c(C)o2)cc1	1%	8.9µM*	-13%	.	?
COC(=O)C(Cc1c[nH]c2ccccc12)NC(=O)c1cc(-c2ccc(OC)c(OC)c2)oc1C (stereo not drawn)	32µM*	?	-6%	28µM*	?
CC(/C=N/n1c(-c2ccco2)n[nH]c1=S)=C\c1ccco1	45µM*	?	-29%	32µM*	?
COc1cccc(C(C(=O)NC2CCCC2)N(Cc2cccnc2)C(=O)Cc2cccs2)c1 (stereo not drawn)	-7%	34%	-1%	.	-5%
Cc1ccc(C(=O)N2CCN(c3ccccn3)CC2)cc1[N+](=O)[O-]	15%	11%	-6%	?	0%[10 µM]
C/C(CC/C(C)=N/O)=N/O	.	.	.	19%[13.5 µM]	.
SMILES	Sfp inh	RORgamma inh	PLK1 PBD inh	ALDH1A1 block	VP16 counter
COC(=O)C(Cc1c[nH]c2ccccc12)NC(C)=O (stereo not drawn)	13%	14µM*	-7%	11%	-2%
CC(C)(C)c1ccc(CC(=O)N2CCC2(C)C(=O)O)cc1 (stereo not drawn)	.	.	-9%	.	.
O=C(CSc1ccccc1)Nc1ccccc1C(=O)O	5%	24%	-11%	2%	-3%
O=C(Cn1c(=O)oc2ccccc21)N(Cc1ccccc1)C1CCS(=O)(=O)C1 (stereo not drawn)	9%	15%	21µM*	22%	-2%
O=c1c2ccccc2sn1-c1ccc(F)cc1	.	.	3µM*	.	.
COc1cc(OC)cc(-c2nnc3n2N=C(c2cc(OC)ccc2OC)CS3)c1	-6%	15%	.	.	3%
CCc1nc2c(OCC3COc4ccccc4O3)cccn2c1N(C)C(=O)c1ccccc1F (stereo not drawn)	.	.	-6%	.	.
CC1=C(C(=O)OCc2ccccc2)C(c2ccccc2Cl)NC(=O)N1CCCCCC(=O)O (stereo not drawn)	3%	1.8µM*	-6%	.	-10%
COc1ccc(Cl)cc1C(=O)O/N=C(\N)c1ccccn1	7%	32%	-12%	.	-13%
NC1=NC(=O)C2(COC(c3cccnc3)OC2)S1 (stereo not drawn)	22%	-19%	34µM*	12%	-8%
Cc1nn(C)c(C(=O)NNC(=S)NCC(C)C)c1Cl	33%	3.2µM*	1%	4%	-19%
COc1ccc(CC(=O)OCc2cc3ccccc3[nH]c2=O)cc1	7%	-31%	-3%	?	-14%
CCc1cc2c(nc1CC)CCN(CC/C(C)=N/OCC[C@@H]1C=C[C@H](OC(C)=O)[C@H](COC(C)=O)O1)C2	-6%	-3%[10 µM]	.	2%[13.5 µM]	-6%[10 µM]
Cc1ccc(S(=O)(=O)Oc2ccc(C)cc2/C=N/N=C2\NC(=O)C(C)S2)cc1 (stereo not drawn)	9%	13µM*	-19%	9%	10µM*
COc1ccc(OCc2nnc(SCC(=O)N(C)Cc3ccccc3)n2N)cc1	25µM*	4%	11µM*	8.9µM*	6%
CC(=O)C1=CCC(c2ccc(C)o2)N(S(=O)(=O)c2ccc(C)cc2)C1 (stereo not drawn)	.	.	-4%	.	.
Cn1c(=O)c2cc(NC(=O)NCc3ccc(F)cc3)ccc2n1C	.	.	-4%	.	.
O=C(N/N=C/c1ccc(O)cc1)c1cc(-c2ccc3c(c2)OCO3)n[nH]1	18%	?	-9%	-7%	-19%
c1ccc(-c2ccc(N3CC[C@@]4(CCCNC4)C3)cc2)cc1	-21%	-29%	.	?	-15%
COc1ccc(C2CC(c3c(-c4ccccc4)c4cc(Cl)ccc4[nH]c3=O)=NN2S(C)(=O)=O)cc1 (stereo not drawn)	3%	-21%	-2%	0.4µM*	-14%
COC(=O)c1ccc(C(=O)OC)c(NC(=S)N2CCC(C(N)=O)CC2)c1	12%	9%	-11%	?	-1%[10 µM]
COc1cccc(C(=O)/C=C/Nc2cccc(O)c2)c1	-7%	7.9µM*	-6%	-16%	1.3µM*
CC(=O)OCC(=O)[C@@]1(O)[C@H](C)C[C@@H]2[C@H]3CCC4=CC(=O)C=C[C@]4(C)[C@]3(F)[C@@H](O)C[C@@]21C	6%	6%[2.98 µM]	.	-2%[20.9 µM]	-3%[17 µM]
O=C(c1ccccc1)N1CCN(C(=O)C23CC4CC(CC(C4)C2)C3)CC1	11%	1%	-1%	25µM*	1%
O=S(=O)(Cc1ccccc1)c1nnnn1-c1ccccc1	5%	?	.	0.45µM*	?
CS(=O)(=O)c1sc(C#N)c2c1C(=O)CC(c1ccccc1)C2 (stereo not drawn)	?	4.5µM*	5.3µM*	59%	4.5µM*

Screens deposited in PubChem BioAssay by National Center for Advancing Translational Sciences (NCATS).
